About 2,700 (4%) of roughly 68,000 compounds showed an effect of 50% or more. The sample holds strong results, similar compounds and a random draw of the others, so the mix is not that of the screen.

Among the data in ChEMBL document CHEMBL4513216, “Probing the Open Global Health Chemical Diversity Library for Multistage-Active Starting Points for Next-Generation Antimalarials” (ACS Infect Dis, 2020) are INHIBITION values, retold here.

The subject of the assay is Plasmodium berghei. Kind of assay: Screen against P. berghei liver stage (PbLuc), transformed with Luciferase, at 2uM. Conditions: tested at 2 uM. In kind it is functional, HepG2.
As to `c1ccc(OCc2n[nH]c3c2CN(Cc2cccs2)C3)nc1`, the INHIBITION is 29.45%.
In the case of `CC(Cc1cn(CCc2nnn[nH]2)nn1)c1ccccc1` (stereo not drawn) it was 29.41%; in that of `CCN1CCN(C2CCN(Cc3noc(C4CC4)n3)CC2)C1=O`, 24.65%.
In the case of `Cn1c(CO)cnc1SC1CCCN(c2ccccc2F)C1=O` (stereo not drawn) it was 15.82%; in that of `CC(C)c1nn(C)c(N(C)C)c1CNCC(O)c1ccccc1F` (stereo not drawn), 78.51%; in that of `CC(C)(C)n1ncc2c1CCCC2NCc1ccc2c(c1)OCCO2` (stereo not drawn), -12.39%.
To `Cc1nnc2n1CCN(C(=O)C(C)Oc1ccc(C#N)cc1)C2` (stereo not drawn) belongs 35.56%; to `COc1cc(C2SCC(=O)Nc3n[nH]cc32)cc(OC)c1O` (stereo not drawn), -33.37%.
Consider `CCC(C)Oc1cc(C(=O)Nc2nc(C)ns2)ccn1` (stereo not drawn), for which the INHIBITION is 52.98%.
To `Cc1cc(NC(=O)NC2CCCc3c2cnn3CCO)n(C)n1` (stereo not drawn) belongs 32.55%.
In the case of `CNc1cccc(C2CCCN(C(=O)c3ccn(C)n3)C2)n1` (stereo not drawn) it was 15.64%; in that of `COc1ccc(CC(=O)N(C)c2cccnc2N(C)C)c(Cl)c1`, 54.29%.
To `O=C(Nc1cc(-c2ccccc2)on1)N1CCN(CCO)CC1` belongs 45.19%; to `CCn1nc(C)c(NC(=O)C(C)C)c1C`, 12.62%; to `O=C(Cn1cc(C(=O)O)ccc1=O)Nc1ccc(Cl)cc1F`, 33.23%.
For `Cc1ccc(CN2CCCC3(CCCCN3S(C)(=O)=O)C2)s1` (stereo not drawn), the INHIBITION amounted to -40.37%.
In the case of `O=C(CSc1nnc[nH]1)NCc1cccs1` it was 59.03%; in that of `CCN(Cc1ccc2c(c1)OCO2)C(=O)c1ccc(C)[nH]c1=O`, 0.26%.
In the case of `O=C1CCC2(CCCN(C(=O)Cc3cccnc3)C2)N1` (stereo not drawn) it was 29.3%; in that of `CCS(=O)(=O)N1CCC(c2nnc(C3CC3)o2)CC1`, 54.82%.
Regarding `CN1CCN(Cc2cn3c(n2)CNCC3)CC1`, the INHIBITION is 33.11%.
In the case of `CN1CCCN(C(=O)NCc2ccccc2Cn2cncn2)CC1` it was 28.62%.
As for `c1ccc(CN2CCCC(CNc3ncnc4c3CCNCC4)C2)cc1` (stereo not drawn), the INHIBITION came to 29.87%.
In the case of `Cc1cnn(C2CN(CC(=O)N(C)Cc3cccs3)C2)c1` it was 7.67%; in that of `Cc1nc(C)n(CC2CCCN(CCOc3ccccc3C#N)C2)n1` (stereo not drawn), -70.51%; in that of `Cc1n[nH]c(C)c1-c1nccnc1CC1CCCN(C)C1` (stereo not drawn), 31.98%.
Regarding `CCN1CCC(CNC(=O)C2(c3ccc(F)cc3)CC2)C1` (stereo not drawn), the INHIBITION was 20.41%.
To `Cc1nc(C)c2c(n1)CCN(C(=O)C1(C#N)CC1)CC2` belongs 89.37%; to `CCOc1ccc(S(=O)(=O)NCCc2ccc(N(C)C)cc2)cc1F`, 21%.
As for `Cc1nnsc1CN(C)C(=O)CCn1cnc2ccccc21`, the INHIBITION is -40.44%.
`O=C(NCC(F)(F)F)C1CCCN(Cc2ccno2)C1` (stereo not drawn): the INHIBITION is 20.32%.
To `O=C(NCCCc1nc(=O)[nH][nH]1)Nc1ccc(Cl)cc1` belongs 23.64%.
In the case of `c1cncc(-c2nccc(CN3CCCC3)n2)c1` it was 52.89%; in that of `CC1CCc2nn(CCNC(=O)c3cccs3)c(=O)cc2C1` (stereo not drawn), 28.82%.
`CCc1nc(CN2CCN(C(C)c3nc(C4CC4)no3)CC2)no1` (stereo not drawn): the INHIBITION was 13.91%.
To `CC(C)CN1C[C@H](COCc2ccccc2)Oc2ncccc2C1=O` belongs 37.74%; to `CN(C)S(=O)(=O)NC1CCCc2c1cnn2-c1ccc(C(C)(C)C)cc1` (stereo not drawn), 75.11%; to `Cc1cccc(CNC2CCCc3c2cnn3Cc2ccccc2)c1` (stereo not drawn), -2.26%.
To `Cc1cc(C)c2cc(C(=O)N3CCNC(=O)C3)[nH]c2c1` belongs 19.48%; to `Cc1ccc(-c2noc([C@H](N)CC(C)C)n2)nn1`, 24.55%.
In the case of `O=C(Cc1cccs1)N1CCCC(CNS(=O)(=O)Cc2ccccc2)C1` (stereo not drawn) it was -40.36%; in that of `O=C(c1cncc(NCC2COc3ccccc3C2)n1)N1CCCC1` (stereo not drawn), 50.3%; in that of `CNC(=O)C1(CCCc2ccncc2)CCCN1` (stereo not drawn), -0.51%.
As for `NS(=O)(=O)N1CCc2ccc(NC(=O)Cc3ccccc3F)cc21`, the INHIBITION was 60.14%.
As for `COCc1nc(C(=O)N2CCCC(n3ccnc3C(C)C)C2)cs1` (stereo not drawn), the INHIBITION was determined as 52.52%.
In the case of `CCS(=O)(=O)N1CCc2cc(C(=O)N(C)C)c(NCC3CC3)nc2CC1` it was 27.08%.
To `CC(C)n1cnnc1CNC(=O)CCCOc1ccccc1F` belongs 18.74%; to `CC(C)CSCCN1CCCN(S(C)(=O)=O)CC1`, -14.71%; to `Cc1cc(CC(=O)N(C)Cc2cccc(OC(C)C)c2)n[nH]1`, -75.84%.
On to `COCCC(=O)N1CCc2cc(Cl)cc(Cl)c2C1`, for which the INHIBITION was found to be -10.6%.
To `Cn1ccc(C(=O)NC2CCC23CCN(C(=O)c2cnccn2)CC3)c1` (stereo not drawn) belongs -3.25%; to `CC(C)C(=O)NS(=O)(=O)c1ccc(F)c(C(F)(F)F)c1`, 18.82%.
To `Cn1cccc1CCC(=O)N1CCC2(CC1)c1ccccc1CC2O` (stereo not drawn) belongs -57.12%.
